Only some compounds are listed: those with a hit (about 6.9% of all), similar ones and a draw of the others.
S-ASM inh = Inhibitors of Secretory Acid Sphingomyelinase (S-ASM): qHTS. Sphingomyelin phosphodiesterase (Homo sapiens), P17405. actives 0.006% (n = 340,000). placental ASM, HMU-PC fluorogenic substrate, 60 min. Potency, µM (doses to about 57.5 µM), inactives show at the highest dose activity change, negative = inhibition, most hits filed as inhibitors; also: potency is read from the fitted curve at half-maximal effect
Target sequence (P17405 47-631 limits assumed): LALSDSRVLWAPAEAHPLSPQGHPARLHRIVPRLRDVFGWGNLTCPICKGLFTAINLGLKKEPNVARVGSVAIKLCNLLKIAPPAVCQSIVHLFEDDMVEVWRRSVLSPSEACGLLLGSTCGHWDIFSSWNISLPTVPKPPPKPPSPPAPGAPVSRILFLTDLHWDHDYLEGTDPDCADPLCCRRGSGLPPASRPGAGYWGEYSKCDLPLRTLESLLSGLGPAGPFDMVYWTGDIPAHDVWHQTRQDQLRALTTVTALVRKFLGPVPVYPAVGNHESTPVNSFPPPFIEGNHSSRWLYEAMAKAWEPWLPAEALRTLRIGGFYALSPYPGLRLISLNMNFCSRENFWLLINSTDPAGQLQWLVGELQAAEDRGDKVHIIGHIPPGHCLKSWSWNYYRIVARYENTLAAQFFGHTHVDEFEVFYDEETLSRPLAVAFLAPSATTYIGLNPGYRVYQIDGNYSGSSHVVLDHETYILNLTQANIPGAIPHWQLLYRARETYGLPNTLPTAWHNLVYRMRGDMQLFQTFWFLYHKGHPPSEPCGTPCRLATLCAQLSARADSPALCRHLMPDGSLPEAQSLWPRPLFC
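qHTS format. ASM enzyme prepared from human placenta hydrolyses the fluorogenic substrate HMU-PC0 (9 uM final) over 60 min at 37 °C after a 10 min compound preincubation.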
KB-V1 cytotox = qHTS assay for MDR1-selective chemotherapeutics: Primary screen using the drug-selected MDR subline cells KB-V1; actives 3.4% (n = 400,000); AID 1347076, 2019; Potency, µM (highest dose often 46.1 µM), usual class: cytotoxic; KB-V1 MDR cells viability, CellTiter-Glo, 72 h; also: potency is read from the fitted curve at half-maximal effect; % is scaled to controls: 0 for no effect and ±100 for the full control effect; nearly all actives have a fitted effect of over 60% in size
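Drug-selected KB-V1 cells, grown in DMEM lacking phenol red with 10% FBS, receive compound titrations; after three days at 37 degrees C, surviving cell ATP is quantified by CellTiter-Glo luminescence and responses normalized and curve-fitted.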
SW480 rerep = A quantitative high throughput screen for small molecules that induce DNA re-replication in SW480 colon adenocarcinoma cells; actives 1.8% (n = 340,000); Potency, µM (series often up to 46.1 µM), without a hit: at the top dose re-replication activation, actives largely listed as activators; SW480 DNA re-replication, Hoechst DNA content imaging, 48 h; also: potency is read from the fitted curve at half-maximal effect; % of control where 0% means no effect; nearly all actives have a fitted effect of over 55% in size
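250 cells/well; 23 nL cpd via pin tool; 48 hr, 37 C, 5% CO2; Hoechst 40 min; imager read of total nuclear intensity, ex 405/em 500-530 nm.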
MCF10A rereplic = A quantitative high throughput screen for small molecules that induce DNA re-replication in MCF 10a normal breast cells | Potency, µM (doses to about 46.1 µM), for the others: top-dose activity, positive = re-replication, usual class: activators | actives 2.9% (n = 350,000) | MCF 10A DNA re-replication, Hoechst nuclear intensity, 48 h; also: potency is read from the fitted curve at half-maximal effect; % of control where 0% means no effect; nearly all actives have a fitted effect of over 50% in size
Giardia killer = Small Molecules that selectively kill Giardia lamblia: qHTS; Giardia lamblia trophozoite viability; activity change, % at 7.66 µM, hits read low; actives 0.15% (n = 340,000); in the data active = activity change below about -80%; inconclusive = between about -30% and that limit;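 also: parasites exposed to compound for two days anaerobically before the ATP read; % is scaled to controls: 0 for no effect and ±100 for the full control effect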
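Giardia lamblia trophozoites (100 cells/well) were incubated with compounds for 48 h at 37 deg C under anaerobic conditions. Viability was read as ATP content by one-step luminescence after 15-30 min at room temperature.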
KB-3-1 tox = qHTS assay for MDR1-selective chemotherapeutics: Primary screen using the parental adenocarcinoma cell KB-3-1. AID 1347075, 2019. actives 1.4% (n = 400,000). KB-3-1 viability, CellTiter-Glo ATP luminescence, 72 h. Potency, µM (doses to about 46.1 µM), usual class: cytotoxic; also: potency is read from the fitted curve at half-maximal effect; % is scaled to controls: 0 for no effect and ±100 for the full control effect; nearly all actives have a fitted effect of over 60% in size
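Multi-concentration cytotoxicity screen in KB-3-1 cells grown in DMEM lacking phenol red with 10% FBS. After 72 h at 37 °C with compound, ATP-dependent luminescence was recorded.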
Starred values were filed as active, the others as inactive; i = inactive; u = inconclusive; x = no result shown; ! = not confirmed by another sample. Unless noted, calls follow the shape of the dose curve; as a rule, active = well fitted curve in the direction sought with a large enough effect; inconclusive = small, poorly fitted or top-dose-only effect, or another doubt; inactive = no such curve, though single readings can be large; an effect the other way counts as inactive or inconclusive.

SMILES | S-ASM inh | KB-V1 cytotox | SW480 rerep | MCF10A rereplic | Giardia killer | KB-3-1 tox
CSc1ccc(CCNC(=O)C(C)n2c(C)c3cnn(-c4ccccc4)c(=O)c3c2C)cc1 (centres undefined) | x | i | x | x | x | i
O=C(c1ccccc1)N1CCN(CC(O)COCC2CC=CCC2)CC1 (centres undefined) | 1% | 9.2µM* | -12% | 4% | 22 | i
CCOC(=O)c1cnc(SCc2nc(N)nc(Nc3ccc(F)cc3)n2)nc1N | 0% | u | u | 3.7µM* | 12 | u
COc1ccc2nc(SCC(=O)NC3CCCc4ccccc43)[nH]c2c1 (centres undefined) | 0% | 18µM* | -2% | -1% | -4 | u
CCCCCC(O)(c1ccc(OC)cc1)C(CN1CCOCC1)c1ccccc1 (centres undefined) | 0% | 13µM* | u | 16µM* | 35 | u
CN(Cc1nc2ccccc2c(=O)[nH]1)C(=O)c1cc(-c2ccc(Br)cc2)nc2ccccc12 | -24% | 15µM* | 21% | u | -6 | i
COc1ccc(CCNC(=O)C/C(C)=N/NC(=O)c2ccc([N+](=O)[O-])cc2Cl)cc1OC | 3% | i | -22% | 0% | 8 | i
Cc1ccc(Sc2ccc(/C=N/O)cc2[N+](=O)[O-])cc1 | u | i | u | 21µM* | 17 | i
CSc1ccccc1NC(=O)Nc1cccc(Cl)c1 | -5% | 16µM* | 15% | u | 3 | u
Cc1onc(-c2c(Cl)cccc2Cl)c1C(=O)N1CCc2ccccc2C1 | 5% | 21µM* | -94% | 10% | 3 | i
N=c1c(S(=O)(=O)c2ccc(Br)cc2)cc2c(=O)n3ccccc3nc2n1CCN1CCOCC1 | 222% | i | u | 16µM* | -2 | i
O=C(c1ccc(C(F)(F)F)cc1)N1CCN(c2ccc(N3CCOCC3)nn2)CC1 | 110% | 16µM* | -8% | 14% | -14 | i
COc1cccc(C2C(C(=O)c3cc4ccccc4o3)=C(O)C(=O)N2c2cc(C)on2)c1 (centres undefined) | 8% | i | -11% | 18µM* | 27 | i
COc1ccc(CN(C)C(=O)Cn2cnc3c(NCc4ccccc4)ncnc32)cc1OC | -9% | i | -3% | -3% | 0 | i
O=C(Nc1cccc(NC(=O)c2ccco2)c1)c1ccc2c(c1)OCO2 | -1% | 13µM* | 0% | -26% | 0 | i
CCN(CC)C(=O)c1sc(NC(=O)c2cccnc2)c(C(=O)OC)c1C | 1% | i | -5% | -2% | 6 | i
CCCCCCCCCCOC(=O)C[N+](C)(C)C/C=C(/C)Cl | -5% | i | 5% | 23µM* | -4 | i
COc1cccc(CNC(=O)C2CCN(Cc3cc4ccccc4n3Cc3ccccc3)CC2)c1OC | x | i | x | x | x | u
COC(=O)c1sccc1NS(=O)(=O)c1ccccc1[N+](=O)[O-] | 2% | i | -3% | -1% | -9 | i
CN(CC(=O)Nc1ccccc1Br)C(=O)c1ccccc1OCc1ccc(Cl)cc1 | -4% | 5.8µM* | 6% | 20% | 3 | u
CC(C)(C)NC(=O)c1cccc(NC(=O)CSc2ccc(Cl)cc2)c1 | -3% | 15µM* | -147% | -3% | -4 | u
COc1cccc(C(C(=O)NC2CCCC2)N(C(=O)c2ccco2)c2ccccc2)c1OC (centres undefined) | 4% | u | 11% | 11% | -4 | i
COc1cc(OC)c(NC(=O)c2c3c(nc4ccccc24)C(=O)N(C2CCCCC2)C3)cc1Cl | x | i | x | x | x | u
Fc1ccc(-c2noc3ncnc(Nc4ccc(F)cc4F)c23)cc1 | x | i | x | x | x | i
O=C(CCNS(=O)(=O)c1ccc(Br)s1)N1CCCCC1 | 2% | i | -8% | 1% | 4 | i
SMILES | S-ASM inh | KB-V1 cytotox | SW480 rerep | MCF10A rereplic | Giardia killer | KB-3-1 tox
CC(=O)c1cccc(NC(=O)c2cccn2-c2nnc(N3CCCCC3)s2)c1 | x | i | x | x | x | i
O=C(NCCCN1CCOCC1)c1cc(-c2ccc(Br)cc2)nc2ccccc12 | -3% | i | 6% | 9% | -6 | i
COCc1c(C(=O)N2CCN(CCOc3ccccc3)CC2)oc2ccccc12 | -2% | u | u | 7% | -8 | i
O=C(N/N=C/c1cccs1)C1COc2ccccc2O1 (centres undefined) | 1% | u | -4% | -5% | -15 | i
COP(=O)(c1ccc(N(C)C)cc1)C(O)c1ccccc1 (centres undefined) | -1% | i | -3% | -18% | 7 | i
COC(=O)c1c[nH]n2c(=O)c(Cc3ccc(F)cc3Cl)c(C)nc12 | -3% | 16µM* | -8% | 3% | 5 | i
CCCCOc1ccc(NC2=NC3(CCCCC3)N=C(N)N2)cc1 | -4% | i | 4% | u | -24 | 15µM*
CCCCn1nc(NC(=O)CCC)c2cc3cc(OC)ccc3nc21 | 384% | u | u | u | -6 | i
CCOC(=O)c1c(C)c(C(=O)N(C)C2CCCCC2)c(C)n1C | 2% | 15µM* | -4% | -1% | -13 | i
Cc1ccc(CNC(=O)COC(=O)c2ccc(Br)cc2)cc1 | 0% | i | -2% | -2% | -21 | i
CCCCCn1c(=O)[nH]c2cc(C(=O)Nc3ccc(F)c(F)c3)ccc2c1=O | x | u | x | x | x | i
CCCN(CC(=O)Nc1ccc(F)c(F)c1F)C(=O)c1ccc(N2CCCC2=O)cc1 | 1% | i | -5% | 2% | -1 | i
CN(C)C(=O)c1ccc(S(=O)(=O)NCc2ccccc2Cl)s1 | x | i | x | x | x | i
N#Cc1ccc(CNC(=O)N2CCOCC2)cc1 | 2% | x | -12% | 1% | x | x
CC(=NNC(=O)COc1cccc(C)c1)c1cccnc1 | 1% | 16µM* | -4% | 4% | 5 | i
COCCCn1c(SCc2ccccc2)nc2cc(OC)c(OC)cc2c1=N | -24% | u | -7% | 14% | 11 | u
CSc1nc(Cl)c(Cc2ccc(OCC(C)C)cc2)c(N2CCOCC2)n1 | -3% | u | -2% | 14% | 4 | i
COc1ccc(CCNC(=O)Cn2c(=O)cc(C(F)(F)F)c3c(C)nn(C)c32)cc1OC | x | i | x | x | x | i
CCCN(CCC)C1=CC(=[N+]2CCCC2)CC(C)(C)C1 | x | i | -4% | -1% | 3 | 2.6µM*
Cc1ccc2oc(-c3ccc(NC(=O)c4oc5ccc(Cl)cc5c4C)cc3)nc2c1 | x | u | x | x | x | i
